Screening data: PubChem BioAssay, National Center for Advancing Translational Sciences (NCATS)
A selection: hits, their analogues and other compounds. The true share with any hit is near 7.5%.
ELG1 genotoxic – induces genotoxicity in HEK293T cells with luciferase-tagged ELG1 | HEK293T ELG1-luciferase reporter, luminescence, 16 h | actives 1.3% (n = 330,000) | Potency, µM (top dose mostly 46 µM), usual class: activators; also: nearly all actives have a fitted effect of over 60% in size
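Genotoxic stress is detected as increased luminescence from luciferase-tagged ELG1 in HEK293T cells, measured with ONE-Glo after a 16 hr treatment at 37 °C.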
SMN2 splice enh – increases expression of the SMN2 splice variant | Potency, µM (top dose mostly 46.1 µM), usual class: activators | actives 2.8% (n = 210,000) | HEK293 SMN2-luciferase splicing reporter, luminescence, 30-36 h; also: nearly all actives have a fitted effect of over 55% in size
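HEK293 cells carry an SMN2 […]–luciferase reporter in which exon 7 inclusion puts luciferase in frame. Cells were plated 10-12 h before compound addition, then incubated 30-36 h at 37C. ONE-Glo luminescence was read; sodium butyrate at 4.5 mM final served as control.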
NPC1 promoter act – NPC1 promoter activation. Huh7 NPC1 promoter luciferase reporter, 24 h. Potency, µM (doses to about 9.22 µM), usual class: activators. actives 2.4% (n = 320,000); also: nearly all actives have a fitted effect of over 60% in size
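Stably transfected Huh7 (NPC1 promoter→luciferase), 1500 cells/well in Opti-MEM + 10% FBS, 2 h settle, then compound 24 h at 37 °C. Luminescence after 10 min with Amplite reagent.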
FLuc counter – firefly luciferase modulation, counter-screen for miR-21 project | Potency, µM (top dose mostly 57.5 µM), most hits filed as inhibitors | P08659 | actives 6.9% (n = 360,000) | purified FLuc, Km substrates, luminescence inhibition; also: nearly all actives have a fitted effect of over 55% in size
Target sequence (P08659 whole entry, looked up): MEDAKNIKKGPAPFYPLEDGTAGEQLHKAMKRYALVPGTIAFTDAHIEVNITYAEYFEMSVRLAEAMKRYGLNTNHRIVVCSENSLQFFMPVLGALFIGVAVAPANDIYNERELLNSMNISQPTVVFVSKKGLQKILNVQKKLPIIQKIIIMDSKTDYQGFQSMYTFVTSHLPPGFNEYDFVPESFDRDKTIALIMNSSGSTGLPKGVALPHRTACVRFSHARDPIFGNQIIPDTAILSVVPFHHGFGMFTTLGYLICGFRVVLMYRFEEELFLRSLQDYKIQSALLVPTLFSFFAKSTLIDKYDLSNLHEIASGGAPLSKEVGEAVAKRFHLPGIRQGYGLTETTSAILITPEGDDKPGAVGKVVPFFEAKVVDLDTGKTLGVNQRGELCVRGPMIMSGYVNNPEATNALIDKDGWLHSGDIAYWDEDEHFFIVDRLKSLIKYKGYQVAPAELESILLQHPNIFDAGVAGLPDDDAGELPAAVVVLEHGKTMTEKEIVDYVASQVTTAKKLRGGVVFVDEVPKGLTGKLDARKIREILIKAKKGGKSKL
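Purified P. pyralis luciferase (10nM final) with 10uM D-luciferin and 10uM ATP (Km levels) in 50mM Tris acetate pH 7.5, 10mM Mg acetate, 0.01% Tween-20, 0.05% BSA; qHTS 6-point titration, ~60 µM downward; luminescence read.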
Rab9 promoter act – Rab9 promoter activation; Huh7 Rab9 promoter-luciferase reporter, luminescence, 24 h; Potency, µM (doses to about 9.22 µM), usual class: activators; AID 485297; actives 2.8% (n = 320,000); also: nearly all actives have a fitted effect of over 60% in size
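Luminescence read-out: Huh7 cells stably expressing Rab9-luciferase, treated 24 h with compound at 37 °C, then lysed with luciferase reagent for 10 min at ambient before reading.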
Hits are given with their value; - = inactive; ? = inconclusive; . = not tested or not shown; [ ] = remark or other dose. Calls follow the shape of the dose curve; as a rule, active = well fitted curve in the direction sought with a large enough effect; inconclusive = small, poorly fitted or top-dose-only effect, or another doubt; inactive = no such curve, though single readings can be large; an effect the other way counts as inactive or inconclusive.

SMILES	ELG1 genotoxic	SMN2 splice enh	NPC1 promoter act	FLuc counter	Rab9 promoter act
Brc1ccc(-c2csc(N3CCc4ccccc4C3)n2)cc1	-	-	-	?	-
CCOc1ccc(C(=O)N/N=C/c2ccccc2[N+](=O)[O-])cc1	?	13µM	2.2µM	1.7µM	1.4µM
CCOC(=O)c1cccc(NC(=O)c2cnc3sc(N4CCOCC4)nn3c2=O)c1	.	.	.	-	.
Cc1ccc(-c2cc(C(=O)O)c3ccccc3n2)s1	?	.	-	2.7µM	-
O=C(/C=C/c1ccccc1)Nc1cccc(C(=O)O)c1	-	.	?	0.0675µM	?
COc1ccc(CC(=O)n2nc(-c3ccc(Cl)cc3)nc2NCc2ccco2)cc1	-	?	?	-	3.16µM
CC(=O)Nc1cccc(NC(=O)c2ccc(C(=O)Nc3cccc(NC(C)=O)c3)nc2)c1	-	-	-	3.8µM	-
C/C(=N\NC(=O)c1c[nH]c2ccccc12)c1ccccn1	?	-	2.5µM	11µM	?
Cc1nc(-c2ccc(NC(=O)/C=C\C(=O)O)cc2)cs1	-	-	-	9.5µM	-
O=C(CN1C(=O)c2ccccc2S1(=O)=O)c1ccc(O)c(O)c1	-	.	-	-	?
c1ccc(-c2nc(-c3ccco3)cs2)nc1	?	-	-	15.1µM	3.55µM
CN(C)CC(=O)Nc1nc(-c2ccccc2)cs1	-	-	-	?	-
Cc1[nH]c2c(ccc3cccnc32)c1C	-	.	-	24µM	-
Cc1ccc(-n2nc(C)c(C(=O)NCCCN3CCN(c4ccccc4F)CC3)c2-n2cccc2)cc1	.	.	.	-	.
COc1ccc(OC)c(NC(=O)Cn2cc(C(=O)c3ccc(Cl)cc3)c(=O)c3cc(OC)ccc32)c1	.	-	.	-	.
C/C(=N\Nc1ccccn1)c1ccc2c(c1)OCO2	?	.	?	21µM	3.2µM
Cc1ccccc1/C=N\NC(=O)c1ccc(Cn2cccn2)o1	-	-	-	17µM	-
O=[N+]([O-])c1ccc2nc(-c3ccc(Cl)cc3)n(OCc3ccccc3)c2c1	?	-	?	12µM	?
O=C(COC(=O)c1cccc(S(=O)(=O)N2CCOCC2)c1)c1ccccc1	-	.	-	13µM	-
CNc1nc(-c2ccc(Cl)cc2)cs1	?	-	2.8µM	6.7µM	2.8µM
CCCCC/C=C\C/C=C\C/C=C\CCCCC(=O)NCCCC(=O)O	.	-	.	.	.
COC(=O)CSc1nc2ccccc2o1	-	-	-	?	-
O=C(CCN1C(=O)/C(=C/c2ccco2)SC1=S)Nc1ccc(C(=O)O)c(O)c1	-	.	-	7.6µM	-
O=C(O)CCCN1C(=O)/C(=C\c2ccco2)SC1=S	-	.	-	?	-
CC1(C)CC(NC(=S)Nc2ccc(S(N)(=O)=O)cc2)CC(C)(C)N1	-	-	-	-	-
SMILES	ELG1 genotoxic	SMN2 splice enh	NPC1 promoter act	FLuc counter	Rab9 promoter act
O=C(Nc1ccccc1N1CCOCC1)c1ccc(Cl)c(S(=O)(=O)N2CCCC2)c1	-	.	-	-	-
CCOC(=O)C1CCCN(C(=O)c2ccccc2NS(=O)(=O)c2ccc(F)cc2)C1 (configuration not stated)	-	.	.	.	.
COc1cccc(/C=N/NC(=S)Nc2cccnc2)c1	-	-	-	15µM	-
O=C(Nc1nc2ccccc2s1)c1c(F)cccc1Cl	?	.	?	23.9µM	?
O=C(c1ccc2c(c1)OCO2)N1CCCc2ccccc21	?	.	-	?	-
O=C(COC(=O)c1ccc([N+](=O)[O-])s1)Nc1ncc(C(F)(F)F)cc1Cl	-	-	-	-	-
O=C(Nc1cccnc1)Nc1cccc([N+](=O)[O-])c1	-	.	-	-	-
COc1ccccc1/C=C/C=N/n1c(-c2ccccn2)n[nH]c1=S	?	.	-	17µM	?
O=C(CSc1nccn1-c1ncc(C(F)(F)F)cc1Cl)c1ccc(Br)cc1	?	-	3.5µM	-	1.6µM
COc1ccc(-c2cn3nc(SCC(=O)Nc4cccc(C)c4C)ccc3n2)cc1	.	.	.	2.1µM	.
Cc1oc(-c2ccc3c(c2)OCCO3)cc1C(=O)NCC(=O)O	-	.	-	-	-
NC(=O)N/N=C/c1ccccc1OC(=O)c1cc2ccccc2oc1=O	?	.	-	?	-
Cc1ccccc1-c1ccccc1CN1[C@@H](C(C)C)COCCS1(=O)=O	-	.	.	.	.
COC(=O)c1cnc(N2CCCN(S(=O)(=O)c3ccc(C(F)(F)F)cc3)CC2)nc1C(F)(F)F	-	.	-	-	-
Brc1ccccc1-c1nnc(CSc2nnnn2-c2ccccc2)o1	-	-	-	-	-
